Measurements as given in PubChem BioAssay (NCI).
Compounds without any hit were thinned out: in the full panel of roughly 83,000, 20% have a hit.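 The test compound was applied at a single concentration to cells in 96-well plates for 48 hours, and percent growth was recorded.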 Unmarked numbers belong to inactive results. Activity calls are given as the source filed them. The calls were made as follows: active = growth percent below 10; inactive = the rest.

Assays:
Assay in all cases: NCI-60 one-dose screen, 48 h (100 = growth as untreated, 0 = no growth, -100 = all killed)
Settings in all cases: 10 µM unless noted
SN12C renal = tested on: SN12C renal
UO-31 renal = tested on: UO-31 renal
TK-10 renal = tested on: TK-10 renal
ACHN renal = tested on: ACHN renal
CAKI-1 renal = tested on: CAKI-1 renal
A498 renal = tested on: A498 renal
CCRF-CEM leukemia = tested on: CCRF-CEM leukemia
MOLT-4 leukemia = tested on: MOLT-4 leukemia
EKVX NSCLC = tested on: EKVX NSCLC

| Compound | growth (SN12C renal) | growth (UO-31 renal) | growth (TK-10 renal) | growth (ACHN renal) | growth (CAKI-1 renal) | growth (A498 renal) | growth (CCRF-CEM leukemia) | growth (MOLT-4 leukemia) | growth (EKVX NSCLC) |
| --- | --- | --- | --- | --- | --- | --- | --- | --- | --- |
| CCCCCCCCCCCCNCCCc1ccccc1 | 62.9% | 60.8% | 104% | 78.1% | 93% | 76.5% | 48.9% | 54.8% | – |
| CCCCCCCCCCCC1=NCCCN1CCCC | 98.4% | 84.3% | 108% | 104% | 111% | – | 87.4% | 92% | – |
| O=C(c1ccccc1)C(O)C(Br)(CBr)c1ccccc1 (centres undefined) | 91.6% | – | 87.6% | 93.2% | 102% | – | 50% | 75.1% | 108% |
| COC(=O)Nc1nc2ccc(C3(c4ccc(F)cc4)OCCO3)cc2[nH]1 | 41.4% | 55.4% | 47.2% | 41.9% | 40.8% | 4.58% (active) | 5.57% (active) | 21.8% | – |
| Cc1ccc(N2C(=O)C=CC2=O)cc1 | 93.7% | – | 99.5% | 68.1% | 86.1% | – | 13.7% | – | 116% |
| CCC(C)(O)Cc1ccc(Cl)cc1 (centres undefined) | 103% | – | 97.6% | 111% | 101% | 89.5% | 105% | 98.4% | 111% |
| CN(C)c1ccc(C(C#N)(c2ccccc2)c2ccc(N(C)C)cc2)cc1 | 14.4% | 53% | 71.8% | 49.3% | 79.4% | – | 69.3% | 68.5% | – |
| CCOC(=O)C1(C)CCCC1N (centres undefined) | 101% | – | – | – | 87.6% | 106% | 103% | 103% | 108% |
| O=C1C=C(Cl)C(=O)c2ccccc21 | 101% | 60.8% | 152% | 38% | 90.6% | 118% | 53.3% | 37.4% | – |
| CN=C(N)N/N=C(\c1ccccc1)c1ccc(Br)cc1 | 16.2% | 0.0982% (active) | 21.6% | 21.5% | 0.888% (active) | -19.2% (active) | 2.24% (active) | -14% (active) | – |
| CC1(C)CCCC2=C1C(=O)N(SC(Cl)(Cl)Cl)C2=O | 93.4% | 79.1% | 88.2% | 82.9% | 92.4% | 120% | 40.5% | 21% | – |
| O=C(c1ccccc1)C(Br)C(Br)c1ccccc1 (centres undefined) | 104% | – | 103% | – | -50.2% (active) | 88.4% | -14% (active) | 47.5% | 108% |
| O=[N+]([O-])c1ccc2c(c1)Cc1ccccc1-2 | 101% | 82.9% | – | 94.2% | 99% | 82.4% | 91.4% | 86.2% | 61.1% |
| Cc1ccc2cccc(OC(=O)Nc3cccc(C(F)(F)F)c3)c2n1 | 61.5% | 35.8% | – | 36.4% | 35.4% | 66.3% | – | 40.4% | – |
| O=[N+]([O-])/C(=C/c1ccccc1)c1ccccc1 | 103% | 84.4% | – | 101% | 106% | 107% | 97.5% | 99% | – |
| COc1ccc2nc3cc(Cl)ccc3c(NCCCCCN3CCCCC3)c2c1 | 10.3% | -40.6% (active) | -9.41% (active) | -67.7% (active) | -50.3% (active) | 19.7% | -27.6% (active) | -19.5% (active) | – |
| CCCCCCCCCCCCSC(=N)N | 51.3% | -27.2% (active) | 87.4% | -12.6% (active) | -7.66% (active) | 80.8% | -22.8% (active) | -37.1% (active) | – |
| O=[N+]([O-])c1cc(-c2ccccc2)c(O)c([N+](=O)[O-])c1 | – | – | – | 87.7% | – | – | – | – | – |
| c1csc(-c2[nH]nc3c2CCc2ccccc2-3)c1 | – | – | – | 82.3% | 79% | – | – | – | – |
| CCCCN(CCCC)CCCCCCCCCCO | – | – | – | – | 105% | – | – | – | – |
